# Source: PubChem BioAssay AID652025 (National Center for Advancing Translational Sciences (NCATS), 2013)
# The whole screen tested about 360,000 compounds, of which about 240 (0.067%) were called active. The sample as a whole holds a higher share of actives than the screen did. Values without a mark were called inactive. Cut-off read from the data, not from the text of the source: active = activation above about 50%; inconclusive = mostly about 30% to 49%; inactive = weaker than that.
# Assay: qHTS of IL-2 Activators; note: 0% is about no effect
# Conditions: IL-2 activation reporter assay, cell-based qHTS; stronger effect = higher value; in transgenic mouse T cells; stimulated with anti-CD3/CD4/CD28 beads
# From the text: The adaptive immune response against any infectious agent begins with the activation of an antigen specific T cell. This relatively rare and inert ("naive") T cell undergoes a massive proliferative expansion and differentiation process to generate sufficient number of potent pathogen-specific effector T cells. The effector T cells fight the infection by making cytokines and helping other cells to become fully armed as well. If any naive T cell has antigen receptors (TCRs) that can be activated by self peptides, then a variety of regulatory mechanisms kick in to prevent this cell from performing to its full potential. These processes collectively constitute the phenomenon of immunological tolerance and their failure leads to autoimmunity. One arm of tolerance involves generation of biochemical negative feedback downstream of the TCR (tuning). This is especially relevant to self antigens present in the body over long periods of time (chronic), which form the bulk of our proteome. The negative feedback serves to tune the TCR signaling, such that the ambient antigenic stimulation is nullified intracellularly. Unfortunately, this critical machinery serves as a target for chronic viral, bacterial and parasitic infections (as well as tumors), which can evade a robust immune response, simply by allowing T cells to tune down their signaling to pathogen or malignancy derived antigens. As such, disrupting the tuning in such cases would allow the tolerant T cell to function again and deliver a robust effector response.
# If a therapeutic can restore responsiveness to the tuned down T cell, even for a short time, they could combat the pathogen without any additional immunization. To that end, we have developed a sensitive HTS T cell based assay based on IL-2. This assay will be screened against the Molecular Libraries Small Molecule Repository (MLSMR) to find small molecules that could elicit this response.
# NIH Chemical Genomics Center [NCGC]
# NIH Molecular Libraries Probe Centers Network [MLPCN]
# Assay Submitter (PI): Ron Schwartz, NIAID
# 4 microL (750 cells/well) of unstimulated transgenic mouse T cells (columns 1-3,5-48) are dispensed into Aurora LoBase, black clear-bottom 1536-well assay plates; column 4 receives an identical concentration of transgenic memory T cells as a non-tolerant control. Compounds are then transferred via Kalypsys pin tool equipped with 1536-pin array (10 nL slotted pins, V&P Scientific, San Diego, CA). Following addition of compound and a 60 minute incubation, 1 microL of bead stimulation solution ((0.04 micron Fluospheres (Life technologies, CA) coated with 10ug/ml each anti-CD3 and anti-CD4 (clones 2C11 and GK1.5, BD Biosciences, CA) and mixed with 1ug/ml anti-CD28 (clone PV-1, BD biosciences, CA)). columns 2-48) is added to stimulate the IL-2 response pathway; media is instead added to column 1 as an unstimulated control, while PMA/ionomycin (Sigma Aldrich, MO) is added to column 3 as a control for IL-2 tolerance bypass. The plates are then incubated at 37 degrees C for 18 hours. EGFP and DsRed signal are then detected using an Acumen eX3 Explorer fluorescent plate cytometer. All cells are dispensed in cell media containing EHAA (Quality Biologicals, MD), RPMI (Quality Biologicals, MD), Glutamine (Life Technologies, CA), Penicillin/Streptomycin (Quality Biologicals, MD), 2-ME (Sigma Aldrich, MO) and 10% FBS (Gemini Bioproducts, CA) .
row,Structure (SMILES),activation [%]
1,O=C(O)CCCCOn1ccnc1,1.09
2,Cc1noc(/C=C/c2ccco2)c1S(=O)(=O)N1CCC(C(=O)Nc2ccc(Cl)cn2)CC1,-0.421
3,Cc1cc(C)n(CCNC(=O)CC2C(=O)NCCN2Cc2ccc(C)o2)n1 (centres undefined),-0.111
4,CCCc1cc(=O)[nH]c(SCc2cc(=O)oc3c(C)c(C)ccc23)n1,-0.327
5,CCCc1nc(SCC(=O)Nc2ccc(S(=O)(=O)N(C)C)cc2)c2ccccc2n1,-0.583
6,O=C(NNC(=S)NC1CC2CCC1C2)c1ccc(Cl)cc1 (centres undefined),-0.932
7,CCO[C@H]1OC(C(=O)N2CCOCC2)=C[C@@H](c2ccc3c(c2)OCO3)[C@@H]1CCCO,-0.126
8,CC(C)(C)NC(=O)C(c1ccc(Cl)cc1)N(CCO)C(=O)c1snc(C(N)=O)c1N (centres undefined),0.402
9,CC(=O)CC[C@@H](C)O[C@@H]1OC(C)[C@H](O)CC1O (some centres undefined),0.121
10,CC1=C[C@H]2Cc3cc(C)cc(C)c3S(=O)(=O)[C@@H]2C=C1,0.251
11,O=C1CCC(Cc2ccccc2)N1 (centres undefined),-3.46
12,COC(=O)COc1cccc2c(=O)n(CC(=O)NCc3ccccc3)ccc12,-3.22
13,Cc1cc(Cl)ccc1OCc1nc(-c2ccncc2)no1,-0.482
14,CCOc1ccc(-n2c(SC(C)C(=O)OC)nc3c(c2=O)SCC3)cc1 (centres undefined),-0.633
15,Cn1c2ccc(F)cc2c2nnc(NN)nc21,0.485
16,O=C(CCS(=O)(=O)c1ccc2c(c1)NC(=O)CS2)NCc1ccccc1Cl,-0.54
17,O=S(=O)(Nc1nccs1)c1ccc2c(c1)OCCO2,-0.72
18,CC(=O)CSc1nnc(CSc2ncccn2)n1C1CCCCC1,4.89
19,CC(C)OC(=O)Cn1nc(C(F)(F)F)c2c1CCCC2,0.525
20,COc1ccc(N(CC(=O)NC2CCCC2)C(=O)CS(=O)CC(=O)Nc2ccc3c(c2)OCO3)cc1 (centres undefined),-2.57
21,O=C(CS(=O)(=O)c1ccc(C(F)(F)F)cn1)NNC(=O)c1ccccc1,0.398
22,CCNc1c(NS(=O)(=O)c2ccc(C3CCCCC3)cc2)c(=O)oc2ccccc12,-0.121

row,Structure (SMILES),activation [%]
1,CO[C@@H]1CN(C)C(=O)c2cc(NC(=O)Nc3cc(F)ccc3F)ccc2OC[C@H](C)N(C(=O)c2ccccn2)C[C@@H]1C,-0.0824
2,CCN(CC)S(=O)(=O)c1ccc(N2CCN(C)CC2)c(NC(=O)Nc2ccccc2F)c1,-1.22
3,Cc1cnc(C(=O)N2CCCC(C(=O)c3ccc(C(F)(F)F)cc3)C2)cn1 (centres undefined),0.823
4,O=C(Nc1ccc(Br)cc1)C1CCC(=O)N1Cc1ccccc1Cl (centres undefined),-1.19
5,Cc1ccc(OCCNC(=O)CN2C(=O)NC3(CCCC3)C2=O)cc1,-0.135
6,CC(C)(C)NC(=O)CN1CCC(NC(=O)C23CC4CC(CC(C4)C2)C3)CC1,-0.682
7,Nc1nc(-c2sc3nc4c(cc3c2N)CCCC4)nc(N2CCOCC2)n1,-1.7
8,COC(C[C@@H](O)C[C@H](O)[C@H](C)OCc1ccccc1)OC,2.56
9,Cc1cc(C)cc(N(CC(=O)N2CC=C(c3ccccc3)CC2)S(=O)(=O)c2c(C)noc2C)c1,-2
10,Cn1cnc(S(=O)(=O)Nc2ccc3c(c2)OCCO3)c1,0.511
11,COc1cc(C(F)(F)F)nc2c(Br)c(C(C)(C)C)nn12,-2.42
12,O=C(Nc1ccc(F)c(Cl)c1)C1CCN(S(=O)(=O)c2cccnc2)CC1,-4.67
13,O=C(NCc1cccnc1)c1cc(C2CCCCN2C(=O)CCc2ccccc2)on1 (centres undefined),-0.0033
14,CC(=O)N(Cc1cccs1)C1CCOC(C)(C)C1 (centres undefined),-0.456
15,CN1CCC(N(C)S(=O)(=O)c2ccc(NC(=O)c3cccc(C#N)c3)cc2)CC1,0.319
16,Cc1c(NC(=O)CSCc2ccccc2)cccc1C(=O)O,3.04
17,CC1=C(C(=O)N2CCOCC2)CC(CC(=O)NCCN2CCOCC2)C(=O)N1CCC1=CCCCC1 (centres undefined),2.16
18,Cc1cccc(C(=O)O)c1[N+](=O)[O-],-0.181
19,COc1ccc(S(=O)(=O)Nc2cccc3c2O[C@H](CN(C)S(=O)(=O)c2ccc(OC)cc2)[C@@H](C)CN([C@H](C)CO)C3=O)cc1,-0.577
20,[O-][n+]1c2c(nn1-c1ccc(Cl)c(Cl)c1)-c1nonc1CC2,0.19
21,CCCNC(=O)C1(C)CCN(Cc2csc(-c3ccc(Cl)cc3)n2)C1 (centres undefined),-0.168
22,O=C(CSc1nc(Nc2ccccc2)nc(N2CCOCC2)n1)Nc1cc(Cl)ccc1O,-3.68
